Records with an inconclusive call do not appear. A number with no mark means an inactive call. Calls come from the whole dose curve; as a rule, active = well fitted inhibition curve with a large enough effect; inconclusive = small, poorly fitted or top-dose-only effect; inactive = flat fitted curve, though single readings scatter.

This experiment deals with CP201. The experiment is described as follows: qHTS profiling for inhibitors of Plasmodium falciparum proliferation (AID 504749).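 Note: 0% = DMSO vehicle and full inhibition = artemisinin control; nearly all actives have a fitted effect of over 60% in size.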 The note with it: P. falciparum in erythrocytes, SYBR Green DNA, 72 h; series mostly up to 28.7 µM; activity, negative = inhibition: at the top concentration. A digest of the protocol: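 Three-day growth assay of blood-stage parasites in erythrocytes (0.3% parasitemia, 2.5% hematocrit) at 37 C, 5% CO2, quantified by SYBR Green DNA staining after overnight detergent lysis.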
Consider `CCN(CC)C(=O)c1cccnc1`, for which the “activity, negative = inhibition” value is -0.406%.

`CNC(=O)C[C@@H](N)C(=O)N[C@@H](C(=O)N[C@@H]1C(=O)N2[C@@H]1SC(C)(C)[C@@H]2C(=O)O)c1ccc(O)cc1`: the “activity, negative = inhibition” value was 0.881%.

`CCCCCCCCCCCCCCCCCC(=O)OCC(C)O` (centres undefined): the “activity, negative = inhibition” value was 0.255%.

Turning to `NC(=S)NS(=O)(=O)c1ccc(N)cc1`, the “activity, negative = inhibition” value is 0.0534%.

As for `N=C(N)n1cccn1`, the “activity, negative = inhibition” value is -0.192%.

Regarding `Nc1ncnc2c1ncn2CCOCP(=O)(O)O`, the “activity, negative = inhibition” value is -0.718%.

For `CCC(C(=O)NC(N)=O)c1ccccc1` (centres undefined), the “activity, negative = inhibition” value was 0.911%.

Take `CC(C)CCC[C@@H](C)[C@H]1CC[C@H]2[C@@H]3CC=C4C[C@@H](O)CC[C@]4(C)[C@H]3CC[C@]12C`: the “activity, negative = inhibition” value is -9.82%.

As for `CC1=CCC2CC1C2(C)C` (centres undefined), the “activity, negative = inhibition” value was -2.36%.

With `NC(N)=O`, the “activity, negative = inhibition” value was -0.772%.

Consider `Cc1ncc(C[n+]2csc(CCOP(=O)(O)OP(=O)(O)O)c2C)c(N)n1`, for which the “activity, negative = inhibition” value is 3.61%.

Take `Nc1nc(=O)n([C@@H]2CS[C@H](CO)O2)cc1F`: the “activity, negative = inhibition” value is 4.24%.

With `CCOC(=O)[C@@H](N)CS`, the “activity, negative = inhibition” value was -1.23%.

For the compound `OCC(O)CO`, the “activity, negative = inhibition” value is 1.37%.

Take `O=C1c2ccccc2C(=O)C1c1ccc(F)cc1`: the “activity, negative = inhibition” value is -3.48%.

Turning to `O=C(O)COc1ccccc1/C=N/NC(=O)c1ccncc1`, the “activity, negative = inhibition” value was -0.395%.

As for `Cc1cccc(C)c1NC(=O)C1CCCCN1C` (centres undefined), the “activity, negative = inhibition” value was -2.71%.

As to `CCC(C)[C@@H](N)C(=O)O` (some centres undefined), the “activity, negative = inhibition” value is -3.65%.

Turning to `CC(C)(Oc1ccc(C2CCCc3ccccc32)cc1)C(=O)O` (centres undefined), the “activity, negative = inhibition” value was 2.56%.

With `CC(CC=O)CCCC(C)(C)O` (centres undefined), the “activity, negative = inhibition” value was -3.81%.

For the compound `S=C1SCN(Cc2ccccc2)CN1Cc1ccccc1`, the “activity, negative = inhibition” value was -7.76%.

For `CC(C)Cc1ccc([C@@H](C)C(=O)NS(C)(=O)=O)cc1`, the “activity, negative = inhibition” value was 5.85%.

On to `COc1cc2c(cc1OC)[C@@H](Cc1cc(OC)c(OC)c(OC)c1)[N+](C)(CCCOC(=O)CC/C=C/CCC(=O)OCCC[N+]1(C)CCc3cc(OC)c(OC)cc3[C@H]1Cc1cc(OC)c(OC)c(OC)c1)CC2` (some centres undefined), for which the “activity, negative = inhibition” value was 2.21%.

Take `COC(=O)CCC[N+](C)(C)C`: the “activity, negative = inhibition” value is 2.03%.

For `[O]=[Bi][O][Bi]=[O]`, the “activity, negative = inhibition” value is -0.793%.

As to `C[C@]12CC[C@@H]3c4ccc(OC(=O)c5ccccc5)cc4CC[C@H]3[C@@H]1CC[C@@H]2O`, the “activity, negative = inhibition” value was 0.703%.

Turning to `Cc1ccc(C(C)(C)c2ccc(C)cc2)cc1`, the “activity, negative = inhibition” value is 1.54%.

With `FC(F)OC(Cl)C(F)(F)F` (centres undefined), the “activity, negative = inhibition” value is -1.45%.

As to `CC(CCc1ccc(O)cc1)NCC(O)c1ccc(O)cc1` (centres undefined), the “activity, negative = inhibition” value is -4.32%.

On to `CC1=C(/C=C/C(C)=C/C=C/C(C)=C/C(=O)Oc2c(C)c(C)c3c(c2C)CC[C@@](C)(CCC[C@H](C)CCC[C@H](C)CCCC(C)C)O3)C(C)(C)CCC1`, for which the “activity, negative = inhibition” value was 2.95%.

Take `O=P(O)(O)OP(=O)(O)OP(=O)(O)O`: the “activity, negative = inhibition” value is -2.83%.

Turning to `CO/N=C(\C(=O)N[C@@H]1C(=O)N2C(C(=O)[O-])=C(C[n+]3cccc4c3CCC4)CS[C@H]12)c1csc(N)n1`, the “activity, negative = inhibition” value is -0.758%.

Regarding `CCCCCCCCCCCC(=O)OCC(O)CO` (centres undefined), the “activity, negative = inhibition” value was 0.159%.

`CS(=O)(=O)OCC(O)C(O)COS(C)(=O)=O` (centres undefined): the “activity, negative = inhibition” value is -2.58%.

Regarding `CC1=CC(=O)NS(=O)(=O)O1`, the “activity, negative = inhibition” value was 1.72%.

`O=C(O)CCCC/C=C(\c1ccccc1)c1cccnc1`: the “activity, negative = inhibition” value was 3.27%.

For the compound `CCN(CC)C(=S)S`, the “activity, negative = inhibition” value was 2.35%.

With `C[Se]CC[C@H](N)C(=O)O`, the “activity, negative = inhibition” value is -2.48%.

With `CC(C)[C@H](N)C(=O)OCC(CO)OCn1cnc2c(=O)[nH]c(N)nc21` (some centres undefined), the “activity, negative = inhibition” value was -4.75%.

For the origin of these results see PubChem BioAssay (NCATS).
